Hit rate of the full screen: of about 28,000 sequences, about 1,300 (4.6%) were called active. The sample holds actives, similar sequences and a random draw of the others, so the mix is not that of the screen. Rule as the data show it: active = GI50 up to about 1.1 µM and inactive = higher. Results with a measured potency or affinity are listed apart.
The substances below were run on MDA-N.

Substance	GI50 [µM]
[Bis(aminomethyl)pentamethylenesilane]dichloropaltinum(II), CHEMBL2146202	2.42
[Bis(aminomethyl)pentamethylenesilane]tetrachloropaltinum(IV), CHEMBL2146204	0.935
[Bis(aminomethyl)dimethylsilane]tetrachloroplatinum(IV), CHEMBL2146190	15.9
[Bis(aminomethyl)tetramethylenesilane]tetrachloropaltinum(IV), CHEMBL2146189	2.72
CISPLATIN, CHEMBL11359	6.18
[Bis(aminomethyl)tetramethylenesilane]dichloropaltinum(II), CHEMBL2146205	6.89

Source: ChEMBL document CHEMBL1201862, “PubChem BioAssay data set” (2004)
